Measured values from PubChem BioAssay AID1851 (National Center for Advancing Translational Sciences (NCATS), 2009).
Hit rate of the full screen: of about 16,000 compounds, about 5,100 (32%) were called active. Roughly 25% stayed inconclusive and do not appear here. Calls follow the shape of the dose curve; as a rule, active = well fitted curve in the direction sought with a large enough effect; inconclusive = small, poorly fitted or top-dose-only effect, or effect the other way; inactive = no such curve, though single readings can be large or run the other way. The list shows a part of the results.

Biological target: Cytochrome P450 3A4 (Homo sapiens) (UniProt P08684)
Assay: Cytochrome panel assay with activity outcomes
Settings: recombinant CYP, pro-luciferin dealkylation, luminescence, p450-cyp3a4; series mostly up to 57.1 µM
% is scaled to controls: 0 for no effect and ±100 for the full control effect.

Sequence of Cytochrome P450 3A4 (Homo sapiens) (P08684 whole entry, looked up): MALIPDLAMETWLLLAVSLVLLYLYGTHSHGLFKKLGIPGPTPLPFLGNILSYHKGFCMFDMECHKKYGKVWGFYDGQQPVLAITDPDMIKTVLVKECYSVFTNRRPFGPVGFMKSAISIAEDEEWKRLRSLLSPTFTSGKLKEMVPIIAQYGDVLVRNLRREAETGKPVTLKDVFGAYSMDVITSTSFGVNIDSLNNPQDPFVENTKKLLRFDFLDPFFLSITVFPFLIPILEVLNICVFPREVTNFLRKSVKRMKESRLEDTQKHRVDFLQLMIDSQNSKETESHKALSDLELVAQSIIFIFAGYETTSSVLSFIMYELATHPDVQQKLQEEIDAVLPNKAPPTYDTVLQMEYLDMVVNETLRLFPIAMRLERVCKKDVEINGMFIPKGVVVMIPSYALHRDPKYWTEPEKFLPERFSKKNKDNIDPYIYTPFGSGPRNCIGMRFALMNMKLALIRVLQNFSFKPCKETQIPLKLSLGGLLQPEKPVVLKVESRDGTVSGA

Structure (SMILES)	activity, negative = inhibition	AC50
O=C(Nc1cc(-c2nc3ccccc3s2)ccc1Cl)c1ccc2c(c1)OCO2	–	2.24 µM (active)
Cc1cc(C(=O)NNC(=S)NC(C)c2ccccc2)c2ccccc2n1 (configuration not stated)	–	14.1 µM (active)
CCOC(=O)C1CCN(Cc2cnc(Oc3ccc(OC)cc3)s2)CC1	–	inactive
N#Cc1cccc(-c2nc(NCc3cccs3)c3ccccc3n2)c1	–	3.98 µM (active)
S=c1nc[nH]c2c1ncn2Cc1ccco1	-14.9% [at 11.4 µM] (inactive)	–
COc1cc(CNC2CCCC2)cc(Cl)c1OCc1ccccc1Cl	–	5.62 µM (active)
CC(=O)Nc1ccc(Nc2ncc([N+](=O)[O-])c(Nc3ccc(NC(C)=O)cc3)n2)cc1	–	6.31 µM (active)
CCn1c(CSCc2ccc(C)cc2)nnc1SCC(=O)NCc1ccccc1	–	7.94 µM (active)
COc1ccc(OCCNS(=O)(=O)c2ccc3oc4ccccc4c3c2)cc1	–	7.08 µM (active)
CC(=O)NCCc1c(Cc2ccccc2)[nH]c2ccccc12	–	7.94 µM (active)
CCc1c(O)nc2sc3ccccc3n2c1=O	–	inactive
COc1cccc(CNCCc2c[nH]c3ccccc23)c1OCc1ccccc1F	–	4.47 µM (active)
Cc1ccc(C(OC(=O)c2ccco2)C(=O)NC2CCCCC2)cc1 (configuration not stated)	-11.1% [at 2.29 µM] (inactive)	–
COC(=O)c1nc(NC(=O)c2ccccc2)n[nH]1	–	inactive
O=C(CNC(=O)c1cccs1)NCC(=O)OCc1ccc(Cl)cc1	–	25.1 µM (active)
O=S1(=O)C=C(SCc2cccc(Cl)c2)Nc2ccccc21	–	2 µM (active)
CCN(CC)CCOC(=O)c1ccc(N)cc1	–	inactive
FC(F)(F)c1nnc(-c2ccccc2)nc1Sc1ccccc1	–	inactive
O=C(O)c1ccccc1C(=O)NNc1ccc(Cl)cc1	–	7.94 µM (active)
C=CCNC(=O)c1ccccc1Cl	–	inactive
CCOc1cc(/C=C2\CCC/C(=C\c3cc(Cl)c(O)c(OCC)c3)C2=O)cc(Cl)c1O	-14.8% [at 2.29 µM] (inactive)	–

Structure (SMILES)	activity, negative = inhibition	AC50
CN(C)CCn1nnnc1SCC1=C(C(=O)O)N2C(=O)[C@@H](NC(=O)Cc3csc(N)n3)[C@@H]2SC1	–	inactive
COc1cc(/C=C/C(=O)O)cc(S(=O)(=O)NCCCO)c1OC	-24.1% [at 11.4 µM] (inactive)	–
CCOC(=O)c1c(C)oc2c1c(C=NC1CCS(=O)(=O)C1)c(O)c1ccccc12 (configuration not stated)	–	inactive
Cc1cc(C)c(S(C)(=O)=O)c(Oc2ccc(F)cc2)n1	26.1% [at 2.29 µM] (inactive)	–
CN(N=O)c1ccc(/C=C\c2ccnc3ccccc23)cc1	-15.2% [at 11.4 µM] (inactive)	–
O=C(Cc1ccc2c(c1)CCCC2)Nc1ccccc1Br	–	inactive
C[C@@H](C(=O)Nc1ccc2ccccc2c1)[C@H]1C[C@]1(C)[C@H](NS(=O)(=O)c1ccc2ccccc2c1)c1ccccc1	–	7.94 µM (active)
COc1cc(C=O)ccc1OCCOCCOc1ccccc1Cl	-2.53% [at 2.29 µM] (inactive)	–
N[C@]1(C(=O)O)CCc2cc(P(=O)(O)O)ccc21	–	inactive
CCOC(=O)c1cc(-c2ccccc2)sc1NC(=O)c1ccc(OC)cc1	–	inactive
O=C(N/N=C/c1cccc([N+](=O)[O-])c1)c1cc2c(ccc3ccccc32)o1	-7.91% [at 2.29 µM] (inactive)	–
CC1CCCC(C)N1C(=O)c1ccccc1Nc1ccc(SC(F)F)cc1 (configuration not stated)	–	10 µM (active)
O=C(Cc1cccs1)N/N=C/C(Br)=C/c1ccccc1	–	inactive
CCOc1ccc(C(F)(F)F)cc1NC(C)=O	–	inactive
FC(F)(F)c1ccccc1-c1nc(Nc2ccncc2)c2ccccc2n1	–	0.631 µM (active)
Cc1ccc(C)c(/C(=N\N=C(N)N)C2CC2)c1	-27% [at 11.4 µM] (inactive)	–
COCCCNC(=O)CCC(=O)Nc1ccc2nc(N3CCOCC3)cc(C)c2c1	–	12.6 µM (active)
COc1cccc(Nc2ncc3nc(-c4cccs4)c(=O)n(CCC#N)c3n2)c1	–	6.31 µM (active)
OCCN1CCN(C(=S)c2ccc(Br)cc2)CC1	–	inactive
Cc1ccnc(NS(=O)(=O)c2ccc(N)cc2)n1	–	inactive
CSc1nsc(SC)c1NC(=O)OCC1CCCO1 (configuration not stated)	-5.42% [at 11.4 µM] (inactive)	–

Structure (SMILES)	activity, negative = inhibition	AC50
COc1ncc2nc(C)c(=O)n(CCC#N)c2n1	–	inactive
Cc1cccc(N2CCN(C(=O)CSCc3c(C)noc3C)CC2)c1C	–	3.98 µM (active)
O=C(COc1ccc(-c2ccccc2)cc1)N/N=C/c1ccccc1Br	–	14.1 µM (active)
C[n+]1ccccc1/C=N\O	–	inactive
CNC(=O)[C@H](C)[C@H]1C[C@]1(C)[C@H](NC(=O)OCc1ccccc1)c1ccccc1	–	2 µM (active)
CCCc1c(OCCCOc2ccc(OCC(=O)O)cc2)ccc(C(C)=O)c1O	–	inactive
Clc1cc2c(c(CSC3=NCN(CC4CC4)CN3)c1)OCOC2	-21.4% [at 11.4 µM] (inactive)	–
Clc1ccc2c(N3CCC(CCC4CCN(c5ncnc6cc(Cl)ccc56)CC4)CC3)ncnc2c1	-31.6% [at 11.4 µM] (inactive)	–
CC[C@@H]1OC(=O)[C@H](C)[C@H](O[C@@H]2C[C@](C)(OC)[C@H](O)[C@H](C)O2)[C@H](C)[C@H](O[C@@H]2O[C@@H](C)C[C@@H](N(C)C)[C@@H]2O)[C@](C)(O)C[C@H](C)[C@@H]2N[C@H](COCCOC)O[C@H]([C@@H]2C)[C@]1(C)O	–	inactive
O=C1/C(=C\c2ccc(Br)o2)SC(=Nc2ccccc2)N1c1ccccc1	–	inactive
CCn1ccc(C(=O)Oc2ccc(Cl)cc2)n1	–	inactive
O=C(NCc1ccc(Cl)cc1)c1ccc(Cl)cc1[N+](=O)[O-]	–	12.6 µM (active)
CCC(=O)[C@@H](c1ccccc1)c1ccccn1	-1.45% [at 11.4 µM] (inactive)	–
O=c1cc(-c2ccccc2)oc2cc(O)c(O)c(O)c12	–	31.6 µM (active)
CCOc1ccc2[nH]c(=O)c(CN(CCc3ccccc3)C(=O)N3CCCC3)cc2c1	–	3.55 µM (active)
CC[N+](C)(CC)CCOC(=O)C1c2ccccc2Oc2ccccc21	–	inactive
Cc1cccc(NC(=O)CSc2nc3nc(C)cc(C)c3c(=O)[nH]2)c1	–	3.55 µM (active)
Nc1ncc(-c2ccccc2)n1CC1CCCO1 (configuration not stated)	–	7.08 µM (active)
Cc1cc(C)c2nc3c(c([C@H](O)[C@@H]4CCCCN4)c2c1)CC/C3=C/c1ccc(Cl)cc1	-1.86% [at 11.4 µM] (inactive)	–
CC1(C)CC(=O)C2=C(C1)N(Cc1cccnc1)C(=O)C2(NC(=O)c1cccnc1)C(F)(F)F (configuration not stated)	–	12.6 µM (active)
